Legend:
[1] = target: Sphingosine kinase 1 (Homo sapiens) (UniProt Q9NYA1); conditions: at 1 µM;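 also: mean SPHK1 inhibition value reported from the GSK PKIS kinase panel screen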
[2] = target: T1, Sphingosine kinase 2 (Homo sapiens) (UniProt Q9NRA0); conditions: at 0.1 µM
T1 sequence (whole entry): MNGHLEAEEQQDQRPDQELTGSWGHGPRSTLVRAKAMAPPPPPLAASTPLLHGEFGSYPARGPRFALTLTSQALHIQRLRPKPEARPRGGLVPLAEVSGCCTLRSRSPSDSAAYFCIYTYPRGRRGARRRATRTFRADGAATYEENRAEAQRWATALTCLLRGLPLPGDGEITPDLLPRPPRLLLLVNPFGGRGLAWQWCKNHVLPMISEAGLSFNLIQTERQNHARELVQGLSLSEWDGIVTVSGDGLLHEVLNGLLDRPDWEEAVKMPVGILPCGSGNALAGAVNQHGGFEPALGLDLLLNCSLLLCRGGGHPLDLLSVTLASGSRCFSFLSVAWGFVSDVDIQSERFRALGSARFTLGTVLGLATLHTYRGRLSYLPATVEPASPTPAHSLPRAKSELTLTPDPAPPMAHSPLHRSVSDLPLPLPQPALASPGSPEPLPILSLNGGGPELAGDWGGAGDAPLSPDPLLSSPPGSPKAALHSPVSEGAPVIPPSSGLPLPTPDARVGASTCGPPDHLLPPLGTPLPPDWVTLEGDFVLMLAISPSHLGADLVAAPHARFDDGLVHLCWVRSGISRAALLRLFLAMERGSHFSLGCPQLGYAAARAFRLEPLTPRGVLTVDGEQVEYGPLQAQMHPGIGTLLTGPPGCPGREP

[3] = target: T1, Sphingosine kinase 2 (Homo sapiens); conditions: at 1 µM
[4] = target: Casein kinase II subunit alpha (Homo sapiens) (UniProt P68400); conditions: at 0.1 µM
Sequence of Casein kinase II subunit alpha (Homo sapiens) (P68400 whole entry, looked up): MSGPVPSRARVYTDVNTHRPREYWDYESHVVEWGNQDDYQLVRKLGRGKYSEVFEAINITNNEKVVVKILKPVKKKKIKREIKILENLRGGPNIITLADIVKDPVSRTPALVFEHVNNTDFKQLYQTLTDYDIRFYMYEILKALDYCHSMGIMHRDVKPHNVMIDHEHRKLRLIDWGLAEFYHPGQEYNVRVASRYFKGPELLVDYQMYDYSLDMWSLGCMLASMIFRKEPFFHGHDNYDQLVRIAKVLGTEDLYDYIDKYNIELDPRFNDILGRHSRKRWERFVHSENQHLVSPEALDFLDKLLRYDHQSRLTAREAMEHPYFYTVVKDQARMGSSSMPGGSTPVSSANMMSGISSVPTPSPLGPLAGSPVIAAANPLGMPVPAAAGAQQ

[5] = target: Casein kinase II subunit alpha (Homo sapiens) (UniProt P68400); conditions: at 1 µM
[6] = target: T2, Inhibitor of nuclear factor kappa-B kinase subunit alpha (Homo sapiens) (UniProt O15111); conditions: at 0.1 µM
T2 sequence (whole entry): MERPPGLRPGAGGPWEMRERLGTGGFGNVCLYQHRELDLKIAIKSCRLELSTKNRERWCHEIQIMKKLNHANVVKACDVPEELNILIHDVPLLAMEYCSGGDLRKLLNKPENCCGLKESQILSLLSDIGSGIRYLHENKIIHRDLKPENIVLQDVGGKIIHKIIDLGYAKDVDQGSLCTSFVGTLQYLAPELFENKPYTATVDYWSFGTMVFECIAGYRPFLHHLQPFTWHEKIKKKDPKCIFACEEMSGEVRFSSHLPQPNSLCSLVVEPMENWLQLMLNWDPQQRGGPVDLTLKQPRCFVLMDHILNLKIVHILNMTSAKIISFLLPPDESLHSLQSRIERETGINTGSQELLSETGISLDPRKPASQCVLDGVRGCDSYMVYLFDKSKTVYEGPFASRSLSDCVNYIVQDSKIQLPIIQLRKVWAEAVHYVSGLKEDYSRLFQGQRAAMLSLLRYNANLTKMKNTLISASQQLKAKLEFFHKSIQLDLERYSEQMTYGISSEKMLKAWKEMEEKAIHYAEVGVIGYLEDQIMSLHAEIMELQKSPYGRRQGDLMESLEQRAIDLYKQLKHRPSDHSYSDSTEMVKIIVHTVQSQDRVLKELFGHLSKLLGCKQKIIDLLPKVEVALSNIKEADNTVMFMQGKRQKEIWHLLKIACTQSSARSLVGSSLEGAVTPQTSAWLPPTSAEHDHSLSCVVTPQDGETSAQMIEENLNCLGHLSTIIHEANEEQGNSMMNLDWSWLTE

[7] = target: T2, Inhibitor of nuclear factor kappa-B kinase subunit alpha (Homo sapiens); conditions: at 1 µM
[8] = target: T3, Inhibitor of nuclear factor kappa-B kinase subunit beta (Homo sapiens) (UniProt O14920); conditions: at 0.1 µM
T3 sequence (whole entry): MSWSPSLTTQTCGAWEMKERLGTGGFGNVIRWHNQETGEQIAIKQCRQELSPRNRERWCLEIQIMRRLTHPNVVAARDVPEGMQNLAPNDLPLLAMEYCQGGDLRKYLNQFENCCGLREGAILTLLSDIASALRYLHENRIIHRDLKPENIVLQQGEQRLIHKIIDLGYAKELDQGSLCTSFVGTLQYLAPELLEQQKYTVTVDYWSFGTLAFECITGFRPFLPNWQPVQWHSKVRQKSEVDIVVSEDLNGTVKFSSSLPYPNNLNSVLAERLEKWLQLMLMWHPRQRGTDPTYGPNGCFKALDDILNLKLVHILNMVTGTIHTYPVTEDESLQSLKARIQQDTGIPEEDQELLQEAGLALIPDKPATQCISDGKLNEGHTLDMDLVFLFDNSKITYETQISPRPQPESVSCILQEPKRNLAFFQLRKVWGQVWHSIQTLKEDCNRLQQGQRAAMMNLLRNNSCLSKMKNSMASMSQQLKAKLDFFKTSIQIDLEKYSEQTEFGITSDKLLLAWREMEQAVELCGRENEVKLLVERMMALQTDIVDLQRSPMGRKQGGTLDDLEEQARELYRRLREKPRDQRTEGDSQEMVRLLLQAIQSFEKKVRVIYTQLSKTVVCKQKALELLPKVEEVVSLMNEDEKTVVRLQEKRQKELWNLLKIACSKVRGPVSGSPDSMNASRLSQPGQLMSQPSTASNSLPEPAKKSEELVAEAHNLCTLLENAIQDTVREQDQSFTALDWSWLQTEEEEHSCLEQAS

[9] = target: T3, Inhibitor of nuclear factor kappa-B kinase subunit beta (Homo sapiens); conditions: at 1 µM
[10] = target: T4, Inhibitor of nuclear factor kappa-B kinase subunit epsilon (Homo sapiens) (UniProt Q14164); conditions: at 0.1 µM
T4 sequence (whole entry): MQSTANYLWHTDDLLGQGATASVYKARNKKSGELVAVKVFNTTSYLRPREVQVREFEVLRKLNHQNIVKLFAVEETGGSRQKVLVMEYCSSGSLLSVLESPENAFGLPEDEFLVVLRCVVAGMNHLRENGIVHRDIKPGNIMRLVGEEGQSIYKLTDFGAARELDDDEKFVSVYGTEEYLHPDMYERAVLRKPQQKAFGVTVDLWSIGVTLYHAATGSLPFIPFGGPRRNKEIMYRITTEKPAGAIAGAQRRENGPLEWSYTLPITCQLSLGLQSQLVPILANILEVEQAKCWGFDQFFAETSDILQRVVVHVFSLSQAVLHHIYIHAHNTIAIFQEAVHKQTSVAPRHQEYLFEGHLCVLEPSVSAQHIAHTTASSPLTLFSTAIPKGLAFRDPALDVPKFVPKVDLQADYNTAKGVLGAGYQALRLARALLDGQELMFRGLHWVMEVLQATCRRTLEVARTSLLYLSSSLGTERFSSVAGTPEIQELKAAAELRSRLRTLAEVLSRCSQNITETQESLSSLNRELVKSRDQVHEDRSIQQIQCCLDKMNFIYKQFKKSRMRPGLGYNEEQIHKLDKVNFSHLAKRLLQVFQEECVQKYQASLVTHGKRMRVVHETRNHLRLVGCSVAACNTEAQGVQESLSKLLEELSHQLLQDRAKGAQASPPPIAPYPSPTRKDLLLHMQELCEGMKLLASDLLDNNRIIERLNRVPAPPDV

[11] = target: T4, Inhibitor of nuclear factor kappa-B kinase subunit epsilon (Homo sapiens); conditions: at 1 µM
[12] = target: T5, Serine/threonine-protein kinase Nek1 (Homo sapiens) (UniProt Q96PY6); conditions: at 0.1 µM
T5 sequence (whole entry): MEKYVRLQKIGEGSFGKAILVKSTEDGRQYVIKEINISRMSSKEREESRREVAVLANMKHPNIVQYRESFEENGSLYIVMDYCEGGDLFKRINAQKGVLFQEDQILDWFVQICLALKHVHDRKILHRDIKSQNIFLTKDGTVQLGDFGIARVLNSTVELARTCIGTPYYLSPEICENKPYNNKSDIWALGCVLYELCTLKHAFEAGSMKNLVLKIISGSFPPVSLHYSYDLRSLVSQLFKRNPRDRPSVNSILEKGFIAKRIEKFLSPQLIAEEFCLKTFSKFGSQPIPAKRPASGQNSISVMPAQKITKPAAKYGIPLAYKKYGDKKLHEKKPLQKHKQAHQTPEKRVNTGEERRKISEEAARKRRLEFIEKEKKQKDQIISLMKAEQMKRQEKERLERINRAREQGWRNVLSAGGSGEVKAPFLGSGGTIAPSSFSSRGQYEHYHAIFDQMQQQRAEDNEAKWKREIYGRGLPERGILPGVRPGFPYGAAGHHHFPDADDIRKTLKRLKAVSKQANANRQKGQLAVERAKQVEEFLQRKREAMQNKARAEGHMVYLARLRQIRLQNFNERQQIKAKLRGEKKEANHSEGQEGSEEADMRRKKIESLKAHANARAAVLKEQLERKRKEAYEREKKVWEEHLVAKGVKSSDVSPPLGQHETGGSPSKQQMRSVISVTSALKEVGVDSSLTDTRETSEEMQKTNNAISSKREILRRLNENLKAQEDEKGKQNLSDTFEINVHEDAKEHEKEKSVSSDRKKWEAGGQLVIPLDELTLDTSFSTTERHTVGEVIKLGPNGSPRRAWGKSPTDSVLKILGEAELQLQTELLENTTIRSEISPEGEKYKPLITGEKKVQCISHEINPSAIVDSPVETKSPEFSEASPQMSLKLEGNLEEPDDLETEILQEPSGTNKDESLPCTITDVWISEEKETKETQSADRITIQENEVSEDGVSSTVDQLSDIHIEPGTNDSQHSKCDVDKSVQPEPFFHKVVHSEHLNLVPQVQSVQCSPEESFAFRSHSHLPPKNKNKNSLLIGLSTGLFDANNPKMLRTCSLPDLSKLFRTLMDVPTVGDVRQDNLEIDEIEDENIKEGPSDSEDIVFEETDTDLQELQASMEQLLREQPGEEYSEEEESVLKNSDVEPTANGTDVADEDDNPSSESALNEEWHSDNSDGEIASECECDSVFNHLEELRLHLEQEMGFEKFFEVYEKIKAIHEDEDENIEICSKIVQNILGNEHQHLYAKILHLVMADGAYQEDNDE

[13] = target: T5, Serine/threonine-protein kinase Nek1 (Homo sapiens); conditions: at 1 µM
[14] = target: T6, Serine/threonine-protein kinase Nek2 (Homo sapiens) (UniProt P51955); conditions: at 0.1 µM
T6 sequence (whole entry): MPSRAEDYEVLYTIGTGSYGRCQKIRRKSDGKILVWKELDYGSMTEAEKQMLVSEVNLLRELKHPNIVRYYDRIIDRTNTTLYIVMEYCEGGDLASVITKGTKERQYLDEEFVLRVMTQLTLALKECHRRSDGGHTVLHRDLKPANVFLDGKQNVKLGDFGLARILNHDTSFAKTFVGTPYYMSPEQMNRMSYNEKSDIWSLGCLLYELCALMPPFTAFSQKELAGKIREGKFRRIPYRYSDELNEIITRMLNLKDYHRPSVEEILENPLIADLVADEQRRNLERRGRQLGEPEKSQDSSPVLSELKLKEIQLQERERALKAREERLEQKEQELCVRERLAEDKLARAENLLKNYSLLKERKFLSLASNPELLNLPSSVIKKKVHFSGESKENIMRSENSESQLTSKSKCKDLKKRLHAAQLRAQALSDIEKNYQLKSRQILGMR

[15] = target: T6, Serine/threonine-protein kinase Nek2 (Homo sapiens); conditions: at 1 µM
[16] = target: Serine/threonine-protein kinase Nek6 (Homo sapiens) (UniProt Q9HC98); conditions: at 0.1 µM
Sequence of Serine/threonine-protein kinase Nek6 (Homo sapiens) (Q9HC98 whole entry): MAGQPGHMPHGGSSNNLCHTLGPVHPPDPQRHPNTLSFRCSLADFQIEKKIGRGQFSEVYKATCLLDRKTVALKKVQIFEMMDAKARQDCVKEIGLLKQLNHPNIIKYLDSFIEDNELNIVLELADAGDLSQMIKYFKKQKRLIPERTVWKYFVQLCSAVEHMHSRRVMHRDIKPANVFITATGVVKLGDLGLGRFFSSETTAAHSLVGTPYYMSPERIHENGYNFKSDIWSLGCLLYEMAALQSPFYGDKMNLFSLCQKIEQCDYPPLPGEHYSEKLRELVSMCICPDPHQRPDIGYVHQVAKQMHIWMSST

[17] = target: Serine/threonine-protein kinase Nek6 (Homo sapiens) (UniProt Q9HC98); conditions: at 1 µM
[18] = target: Serine/threonine-protein kinase Nek7 (Homo sapiens) (UniProt Q8TDX7); conditions: at 0.1 µM
Sequence of Serine/threonine-protein kinase Nek7 (Homo sapiens) (Q8TDX7 whole entry, looked up): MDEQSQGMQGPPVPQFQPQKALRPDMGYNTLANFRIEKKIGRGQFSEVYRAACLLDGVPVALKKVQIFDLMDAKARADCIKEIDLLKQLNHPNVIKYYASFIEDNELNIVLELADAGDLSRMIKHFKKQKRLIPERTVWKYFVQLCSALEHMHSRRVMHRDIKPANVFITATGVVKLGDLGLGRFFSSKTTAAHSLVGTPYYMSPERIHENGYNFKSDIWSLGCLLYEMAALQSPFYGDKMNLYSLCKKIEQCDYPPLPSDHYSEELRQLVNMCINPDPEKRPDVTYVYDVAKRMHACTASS

[19] = target: Serine/threonine-protein kinase Nek7 (Homo sapiens) (UniProt Q8TDX7); conditions: at 1 µM
[20] = target: T7, Serine/threonine-protein kinase Nek9 (Homo sapiens) (UniProt Q8TD19); conditions: at 0.1 µM;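 also: reported value is the mean percent inhibition of NEK9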
T7 sequence (whole entry): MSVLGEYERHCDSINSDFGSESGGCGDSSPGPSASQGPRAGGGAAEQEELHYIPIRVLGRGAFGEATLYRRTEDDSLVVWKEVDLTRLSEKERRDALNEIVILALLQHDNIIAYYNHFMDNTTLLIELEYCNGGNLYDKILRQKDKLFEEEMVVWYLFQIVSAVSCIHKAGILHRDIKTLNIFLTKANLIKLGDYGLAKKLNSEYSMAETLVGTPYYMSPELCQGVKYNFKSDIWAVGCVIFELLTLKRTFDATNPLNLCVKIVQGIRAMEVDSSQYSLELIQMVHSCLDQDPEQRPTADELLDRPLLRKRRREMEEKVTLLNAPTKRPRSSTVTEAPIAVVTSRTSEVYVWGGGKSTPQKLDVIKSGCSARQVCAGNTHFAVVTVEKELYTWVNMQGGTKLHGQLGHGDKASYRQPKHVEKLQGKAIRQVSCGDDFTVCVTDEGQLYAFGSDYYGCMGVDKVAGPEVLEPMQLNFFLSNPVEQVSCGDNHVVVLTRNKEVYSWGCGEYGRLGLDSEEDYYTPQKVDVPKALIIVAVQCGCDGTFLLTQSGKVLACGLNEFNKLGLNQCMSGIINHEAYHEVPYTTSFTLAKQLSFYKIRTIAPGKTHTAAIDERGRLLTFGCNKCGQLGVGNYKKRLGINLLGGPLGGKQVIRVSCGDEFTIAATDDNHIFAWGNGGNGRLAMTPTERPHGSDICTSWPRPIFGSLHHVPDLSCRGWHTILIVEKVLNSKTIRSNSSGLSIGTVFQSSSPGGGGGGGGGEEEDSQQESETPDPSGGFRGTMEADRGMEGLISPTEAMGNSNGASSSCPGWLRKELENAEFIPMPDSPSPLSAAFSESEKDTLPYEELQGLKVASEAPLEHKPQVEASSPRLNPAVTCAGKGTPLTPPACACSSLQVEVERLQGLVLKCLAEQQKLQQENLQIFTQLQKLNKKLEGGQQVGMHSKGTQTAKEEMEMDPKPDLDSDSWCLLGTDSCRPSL

Sequence of Sphingosine kinase 1 (Homo sapiens) (Q9NYA1 whole entry): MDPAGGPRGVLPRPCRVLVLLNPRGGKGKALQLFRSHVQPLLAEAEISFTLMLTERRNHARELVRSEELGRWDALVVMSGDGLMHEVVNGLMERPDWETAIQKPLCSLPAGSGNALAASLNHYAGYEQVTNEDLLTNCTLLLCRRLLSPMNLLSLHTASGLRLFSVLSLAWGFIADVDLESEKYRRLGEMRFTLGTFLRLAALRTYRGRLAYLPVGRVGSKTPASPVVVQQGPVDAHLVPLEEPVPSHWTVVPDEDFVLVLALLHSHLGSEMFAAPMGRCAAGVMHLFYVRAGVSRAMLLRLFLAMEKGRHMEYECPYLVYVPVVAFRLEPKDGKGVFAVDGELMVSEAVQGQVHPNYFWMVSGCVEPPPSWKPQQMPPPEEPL

SMILES | inhibition [1] [%] | inhibition [2] [%] | inhibition [3] [%] | inhibition [4] [%] | inhibition [5] [%] | inhibition [6] [%] | inhibition [7] [%] | inhibition [8] [%] | inhibition [9] [%] | inhibition [10] [%] | inhibition [11] [%] | inhibition [12] [%] | inhibition [13] [%] | inhibition [14] [%] | inhibition [15] [%] | inhibition [16] [%] | inhibition [17] [%] | inhibition [18] [%] | inhibition [19] [%] | inhibition [20] [%]
COc1cc2ncn(-c3cc(O[C@@H](C)c4ccccc4Cl)c(C(N)=O)s3)c2cc1OC | -1.61 | -0.7 | 0 | 6.99 | 3.34 | 4.16 | 8.5 | 6.47 | 4.88 | 5.3 | 7.74 | 4.69 | 19.3 | 5.52 | 10.4 | 1.03 | 0.67 | 3.47 | 4.57 | 7.99
O=C1NC(=O)C(N2CCc3ccccc32)=C1c1ccc(Cl)cc1 | 2.74 | 0.69 | 0.87 | 1.59 | -1.39 | 5.45 | 4.39 | 5.07 | 4.89 | 3.79 | 3.58 | 3.18 | 2.69 | 6.49 | 7.76 | -0.04 | -0.02 | 6.9 | 4.24 | 5.67
